In PubChem BioAssay one finds composite z-score and z-score data, which are given here for six compounds.

Activity calls are given as the source filed them.

In test [1] the test system is Plasmodium falciparum Sir2 (PF13_0152, Sir2A). Description: Plasmodium falciparum Sir2A binding compounds – biochemical, small-molecule microarray, 635 nm fluorescence, primary screen (AID 1098).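 Further: score merges spot fluorescence intensity with its signal-to-noise ratio.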 Conditions: fluorescence 635 nm, higher = more signal.
Test [2] is described as follows: probe aDKK1 binding to arrayed compounds – biochemical, biotinylated probe, 635/667 nm fluorescence, primary screen (AID 1099).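 Further: score merges 667nm spot fluorescence with signal to noise across triplicate slides.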 The following applies: small-molecule microarray, higher = more signal.
The nature of test [3]: probe aCHRDL2 binding to arrayed compounds – biochemical, biotinylated probe, 635/667 nm fluorescence, primary screen (AID 1100). Conditions: small-molecule microarray, higher = more signal.
Test [4] is described as follows: change in splice reporter luminescence, either direction, cell-based, HEK293, spliceosome inhibition project, primary screen (AID 1101).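 Further: HEK293 cells carrying a splicing-competent luciferase reporter gene; test concentration not given here.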 The following applies: HEK293 splicing luciferase reporter, 24 h, higher = more signal, called active from +8 up or from −8 down.
For test [5], the target named is Fibroblast growth factor 10 (Homo sapiens) (UniProt O15520). Description: compounds binding fibroblast growth factor 10 – biochemical, small-molecule microarray, 635 nm fluorescence, primary screen (AID 1102). The following applies: FGF10 binding, fluorescence 635 nm, higher = more signal.
Chain of Fibroblast growth factor 10 (Homo sapiens) (O15520 whole entry, looked up): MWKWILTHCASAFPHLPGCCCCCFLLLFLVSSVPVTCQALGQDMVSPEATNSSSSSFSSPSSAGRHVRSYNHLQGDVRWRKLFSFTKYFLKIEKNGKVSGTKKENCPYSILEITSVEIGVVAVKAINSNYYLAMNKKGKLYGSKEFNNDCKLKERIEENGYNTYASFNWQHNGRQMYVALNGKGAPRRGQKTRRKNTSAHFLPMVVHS
Test [6] relates to glycogen synthase kinase-3 (GSK3A per assay name; protocol says GSK3B). Nature of the test: compounds binding glycogen synthase kinase-3 – biochemical, small-molecule microarray, 635 nm fluorescence, GSK3A, primary screen (AID 1103). Further: the record names both GSK3A and GSK3B. Conditions: fluorescence 635 nm, higher = more signal.
Test [7] addresses Epidermal growth factor receptor (Homo sapiens) (UniProt P00533). Description: compounds binding epidermal growth factor receptor – biochemical, small-molecule microarray, 635 nm fluorescence, primary screen (AID 1104).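 Further: score merges 667 nm emission intensity with spot signal to noise over triplicate slides.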 Conditions: EGFR binding, higher = more signal.
Test [8] deals with Follistatin-related protein 3 (Homo sapiens) (UniProt O95633). Description: compounds binding follistatin-related protein 3 – biochemical, small-molecule microarray, 635 nm fluorescence, primary screen (AID 1105).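 Further: score merges emission near 667 nm and signal to noise per printed spot across three slides.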 Conditions: FSTL3 binding, higher = more signal.
Chain of Follistatin-related protein 3 (Homo sapiens) (O95633 whole entry, looked up): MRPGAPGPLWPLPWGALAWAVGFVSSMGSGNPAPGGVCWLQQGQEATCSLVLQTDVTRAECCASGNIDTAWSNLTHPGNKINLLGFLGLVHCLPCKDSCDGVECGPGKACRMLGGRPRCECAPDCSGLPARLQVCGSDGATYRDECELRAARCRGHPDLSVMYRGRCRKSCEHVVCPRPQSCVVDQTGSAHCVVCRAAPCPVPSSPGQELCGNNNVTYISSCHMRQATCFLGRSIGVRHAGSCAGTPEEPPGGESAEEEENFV
Test [9] deals with Dickkopf-related protein 1 (Homo sapiens) (UniProt O94907). Nature of the test: small molecules binding DKK1 protein – biochemical, small-molecule microarray, 635 nm fluorescence scan, primary screen (AID 1106).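 Further: score merges emission near 667 nm with signal to noise over three replicate slides.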 The following applies: higher = more signal.
Chain of Dickkopf-related protein 1 (Homo sapiens) (O94907 whole entry, looked up): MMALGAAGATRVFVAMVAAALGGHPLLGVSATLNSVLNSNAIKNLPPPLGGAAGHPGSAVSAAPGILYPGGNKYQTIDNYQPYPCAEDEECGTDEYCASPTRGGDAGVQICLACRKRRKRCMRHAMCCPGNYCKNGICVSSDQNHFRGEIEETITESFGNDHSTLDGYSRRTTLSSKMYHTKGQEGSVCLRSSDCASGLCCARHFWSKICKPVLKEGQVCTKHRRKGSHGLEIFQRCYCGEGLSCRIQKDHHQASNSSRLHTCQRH
Test [10] concerns Inhibin beta A chain (activin A). Nature of the test: small molecules binding activin A – biochemical, small-molecule microarray, 635 nm fluorescence scan, primary screen (AID 1107).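 Further: mouse activin A protein probed at 4.33 µg/mL on printed slides; score merges bound-protein fluorescence near 667 nm with spot signal-to-noise.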 Conditions: INHBA, higher = more signal.
For test [11], the system named is Human papillomavirus type 1a protein E7 (residues 44-93). Nature of the test: small molecules binding HPV E7 44-93 – biochemical, small-molecule microarray, residues 44-93, 635 nm fluorescence, primary screen (AID 1108).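 Further: E7 fragment applied at 1 µg/mL in TBST for 1 h at 4 C; score combines spot fluorescence with its signal to noise ratio.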 Conditions: fluorescence 635 nm, higher = more signal.
Test [12] is described as follows: hepatitis C replication reporter changes, two-sided – Huh7 cells, luciferase reporter, HCV replication inhibitor project, primary screen (AID 1109).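 Further: huh7 hepatoma cells harbouring a luciferase neomycin HCV replicon reporter; luciferase luminescence as measure of HCV replicon replication; test concentration not given here.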 Conditions: Huh7 HCV replicon luciferase reporter, 48 h; higher = more signal.
Test [13] deals with Left-right determination factor 2 (Homo sapiens) (UniProt O00292). Nature of the test: small molecules binding LEFTY2 protein – biochemical, small-molecule microarray, 635 nm fluorescence scan, primary screen (AID 1110). Conditions: higher = more signal.
Chain of Left-right determination factor 2 (Homo sapiens) (O00292 whole entry, looked up): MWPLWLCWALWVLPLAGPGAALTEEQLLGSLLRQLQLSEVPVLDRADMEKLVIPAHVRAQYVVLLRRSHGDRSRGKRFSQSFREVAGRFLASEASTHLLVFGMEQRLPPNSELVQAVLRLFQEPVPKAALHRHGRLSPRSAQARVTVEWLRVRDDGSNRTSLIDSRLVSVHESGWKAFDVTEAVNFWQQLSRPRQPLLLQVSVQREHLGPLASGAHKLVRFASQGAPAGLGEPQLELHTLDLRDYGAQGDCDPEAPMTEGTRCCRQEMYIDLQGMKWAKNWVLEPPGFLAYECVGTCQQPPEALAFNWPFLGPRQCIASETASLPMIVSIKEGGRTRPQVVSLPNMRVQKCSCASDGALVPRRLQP
The target in test [14] is Calmodulin-1 (Homo sapiens) (UniProt P0DP23). Nature of the test: small molecules binding calmodulin-1 with EGTA – biochemical, small-molecule microarray, Cy5-labelled CALM1, profiling panel (AID 1111).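 Further: labelled calmodulin applied in Tris saline Tween buffer holding calcium plus EGTA and DTT.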 Conditions: Cy5-CALM1 binding fluorescence, higher = more signal.
Test [15] shares this target. Description: small molecules binding Ca-loaded calmodulin-1 – biochemical, small-molecule microarray, Cy5-labelled CALM1, plus calcium, artefact control for SMM control-protein annotation, profiling panel (AID 1112).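 Further: score merges spot fluorescence with signal to noise from triplicate slides.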 The following applies: Cy5-CALM1 binding fluorescence, higher = more signal.
The nature of test [16]: probe aWnt5a binding to arrayed compounds – biochemical, biotinylated probe, 635/667 nm fluorescence, primary screen (AID 1113).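 Further: score merges 667 nm fluorescence intensity with signal-to-noise per printed feature.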 Conditions: small-molecule microarray, higher = more signal.
The nature of test [17]: probe aShh binding to arrayed compounds – biochemical, biotinylated probe, 635/667 nm fluorescence, primary screen (AID 1114).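 Further: probe is biotin-labelled aShh protein from a stem cell growth factor screen; measures binding of labelled protein to compounds printed on the slide; score merges feature fluorescence at 667 nm with signal-to-noise.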 Conditions: small-molecule microarray, higher = more signal.
Test [18] in a line: probe aNog binding to arrayed compounds – biochemical, biotinylated probe, 635/667 nm fluorescence, primary screen (AID 1115).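 Further: probe is biotinylated aNog protein used at 0.15 µg/mL for 1 h at 4 C; z-score combines 667 nm fluorescence of each spot with its signal to noise.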 The following applies: small-molecule microarray, higher = more signal.
For test [19], the target named is Torsin-1A-interacting protein 1 (Homo sapiens) (UniProt Q5JTV8). Description: compound microarray binding of lysate hLAP1 – cell lysate, small-molecule microarray, COS7 lysate, 635/667 nm fluorescence, primary screen (AID 1116). Conditions: 635 nm fluorescence, higher = more signal.
Chain of Torsin-1A-interacting protein 1 (Homo sapiens) (Q5JTV8 whole entry, looked up): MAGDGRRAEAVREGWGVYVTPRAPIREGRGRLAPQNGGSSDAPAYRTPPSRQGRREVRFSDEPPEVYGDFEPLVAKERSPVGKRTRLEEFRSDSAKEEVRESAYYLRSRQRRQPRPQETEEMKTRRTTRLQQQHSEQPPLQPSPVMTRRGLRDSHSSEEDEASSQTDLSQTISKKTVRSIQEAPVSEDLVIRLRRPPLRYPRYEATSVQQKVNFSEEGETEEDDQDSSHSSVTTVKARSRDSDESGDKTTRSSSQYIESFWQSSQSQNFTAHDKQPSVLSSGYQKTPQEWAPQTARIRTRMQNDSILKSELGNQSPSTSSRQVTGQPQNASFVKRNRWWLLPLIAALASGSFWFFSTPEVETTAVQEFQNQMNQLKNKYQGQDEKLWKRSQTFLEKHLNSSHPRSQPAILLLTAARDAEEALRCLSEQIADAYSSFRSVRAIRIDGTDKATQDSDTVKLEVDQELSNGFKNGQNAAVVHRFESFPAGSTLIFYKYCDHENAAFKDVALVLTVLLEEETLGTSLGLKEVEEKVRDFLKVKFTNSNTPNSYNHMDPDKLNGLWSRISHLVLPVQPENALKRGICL
In test [20] the target is Alpha-bungarotoxin (Bungarus multicinctus) (UniProt P60615). Description: compounds binding labelled alpha-BTX control protein – biochemical, small-molecule microarray, Alexa647 label, 635/667 nm fluorescence, artefact control for SMM control protein annotation, profiling panel (AID 1117). The following applies: alpha-BTX-A647 binding fluorescence, higher = more signal.
Chain of Alpha-bungarotoxin (Bungarus multicinctus) (P60615 whole entry, looked up): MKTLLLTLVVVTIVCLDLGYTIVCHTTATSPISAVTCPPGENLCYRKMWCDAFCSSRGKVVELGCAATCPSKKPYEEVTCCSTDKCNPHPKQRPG

Chain of Epidermal growth factor receptor (Homo sapiens) (P00533 whole entry, looked up): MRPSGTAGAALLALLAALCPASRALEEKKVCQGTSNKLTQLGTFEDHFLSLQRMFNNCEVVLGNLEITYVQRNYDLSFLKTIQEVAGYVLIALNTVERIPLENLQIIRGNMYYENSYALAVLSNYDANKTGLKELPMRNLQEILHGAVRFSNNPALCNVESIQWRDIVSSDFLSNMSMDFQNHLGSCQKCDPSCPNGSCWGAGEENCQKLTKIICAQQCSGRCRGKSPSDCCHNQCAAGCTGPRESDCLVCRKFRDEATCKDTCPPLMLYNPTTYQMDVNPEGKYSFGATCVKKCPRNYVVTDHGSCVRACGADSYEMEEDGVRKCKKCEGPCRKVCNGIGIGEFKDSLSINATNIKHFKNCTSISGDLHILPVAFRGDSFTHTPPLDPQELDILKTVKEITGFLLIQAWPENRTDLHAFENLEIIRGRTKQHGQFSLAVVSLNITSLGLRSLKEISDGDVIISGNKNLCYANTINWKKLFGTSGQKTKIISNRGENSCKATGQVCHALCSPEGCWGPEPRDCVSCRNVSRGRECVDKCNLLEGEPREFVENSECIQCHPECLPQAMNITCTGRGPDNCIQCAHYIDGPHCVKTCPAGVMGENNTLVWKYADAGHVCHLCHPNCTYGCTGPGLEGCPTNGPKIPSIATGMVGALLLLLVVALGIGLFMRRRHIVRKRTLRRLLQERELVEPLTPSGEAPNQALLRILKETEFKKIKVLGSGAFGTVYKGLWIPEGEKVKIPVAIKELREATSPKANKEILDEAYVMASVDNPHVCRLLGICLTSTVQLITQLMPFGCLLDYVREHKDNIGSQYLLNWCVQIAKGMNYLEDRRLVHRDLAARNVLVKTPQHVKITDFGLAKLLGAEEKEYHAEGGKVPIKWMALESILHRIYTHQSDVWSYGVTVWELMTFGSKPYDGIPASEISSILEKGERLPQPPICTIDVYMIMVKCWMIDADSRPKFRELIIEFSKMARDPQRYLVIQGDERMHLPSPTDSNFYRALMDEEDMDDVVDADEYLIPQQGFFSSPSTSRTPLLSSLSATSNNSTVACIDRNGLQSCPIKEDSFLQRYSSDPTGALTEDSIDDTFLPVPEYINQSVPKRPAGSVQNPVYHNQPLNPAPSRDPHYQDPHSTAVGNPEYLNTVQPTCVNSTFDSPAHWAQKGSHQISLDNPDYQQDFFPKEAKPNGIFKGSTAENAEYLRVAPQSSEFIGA

Turning to `O=C1[C@H]2[C@H]3[C@H](O)[C@H](O)CC(=NO[C@@H]4O[C@H](CO)[C@@H](O)[C@H](O)[C@H]4O)[C@H]3CC[C@H]2C(=O)N1Cc1ccc2c(c1)OCO2`, the composite z-score in [1] was 0.381; in [2], 0.215; in test [3], 0.821; in test [5], -0.0585; in test [6], -0.417; in test [7], -0.678. Besides, the composite z-score was -0.387 in test [8]; -0.899 in test [9]; -0.401 in test [10]; 1.44 in test [11]; -0.515 in [13]; -0.603 in test [14]. For the same compound, the composite z-score in [15] was -0.329; in [16], -0.115; in test [17], -0.397; in test [18], 0.0327; in [19], 0.441; in test [20] it was 1.02. Also, the z-score is -0.0194 (inactive) in test [4] and -0.594 in test [12].
In the case of `COc1ccc(O[C@H]2C=C[C@@H](c3ccccc3)O[C@@H]2COC(=O)CCC(C)=NO[C@@H](C)c2cc(-c3c(C)cc(C)cc3C)no2)cc1`, the composite z-score was -0.0775 in test [1]; -0.344 in test [2]; 0.268 in test [3]; -1.05 in test [5]; -2.04 in test [6]; -0.747 in [7]. The composite z-score in test [8] was -1.39; in test [9], -0.872; in test [10], 0.934; in test [11], -1.13; in test [13], -0.965; in test [14] it was -0.977. Besides, the composite z-score in test [15] was -0.55; in [16], -0.194; in [17] it was 0.255; in [18], -0.0207; in [19], -1.16; in test [20], -0.707. Further, the figures for the z-score in test [4] and in test [12] were -0.398 (inactive) and -1.15, respectively.
Regarding `C/C=C\[C@@H](NCc1ccccc1Br)[C@@H](O)Cc1ccccc1`, the composite z-score in test [1] was 0.556; in [2], 0.41; in [3], 1.19; in test [5], -1.69; in [6], -0.683; in test [7] it was -1.37. The composite z-score was -1.69 in test [8]; -1.58 in test [9]; 0.0067 in test [10]; -0.594 in [11]; -0.472 in [13]; -0.64 in test [14]. Further, the composite z-score in [15] is 0.0924; in test [16] it was -0.12; in test [17], -0.291; in test [18] it was -0.18; in test [19], -0.541; in test [20], -0.791. Further, the z-score in test [4] was -0.307 (inactive); in [12], -3.08.
As to `O=C1O[C@@H](c2ccccc2)[C@@H](c2ccccc2)N2[C@@H](c3ccc(OCCO)cc3)[C@]3(C(=O)Nc4ccc(C#CCCO)cc43)[C@@H](C(=O)N3CCCCCCC3)[C@H]12`, the composite z-score came to 1.85 in [1]; 2.25 in test [2]; 1.13 in [3]; 1.22 in test [5]; 1.32 in test [6]; 0.744 in test [7]. The composite z-score in test [8] was 1.55; in test [9] it was 1.78; in [10], 1.71; in test [11] it was -0.516; in test [13] it was 1.07; in [14], 2.62. Further, the composite z-score came out at 1.06 in [15]; 0.935 in [16]; 2.18 in test [17]; 2.81 in [18]; 4.07 in test [19]; 2.78 in [20]. In addition, the z-score in [4] was -0.277 (inactive); in test [12], -0.777.
Consider `COC(=O)[C@H](C)NC(=O)CCC1CC(OC(=O)NCc2cccc3ccccc23)CC2(CCCC(COC(=O)NCCc3ccc(Cl)cc3)O2)O1` (stereo not given in full), for which the composite z-score is -0.0744 in [1]; -0.299 in [2]; -0.444 in test [3]; 0.794 in test [5]; 0.69 in test [6]; 0.381 in [7]. Moreover, the composite z-score in test [8] is 0.494; in test [9], 0.302; in [10], -0.131; in test [11] it was 0.953; in test [13], 0.451; in [14] it was 0.866. Moreover, the composite z-score was -0.0789 in [15]; -0.0075 in [16]; -0.138 in [17]; -0.213 in [18]; 0.33 in [19]; 0.171 in test [20]. Also, the z-score is -0.875 (inactive) in test [4] and -1.05 in [12].
For `O=C1O[C@@H](c2ccccc2)[C@@H](c2ccccc2)N2[C@@H](c3ccccc3OCCO)[C@]3(C(=O)Nc4ccc(C#CCCO)cc43)[C@@H](C(=O)O)[C@H]12`, the composite z-score in test [1] was 1.58; in test [2], -0.878; in [3], -0.721; in [5], 0.608; in [6], 1.03; in test [7] it was -0.0589. The composite z-score in [8] was 0.14; in [9], -0.167; in test [10], 1.24; in test [11] it was 1.42; in test [13], -0.28; in test [14] it was 1.04. Further, the composite z-score in test [15] came out at 0.734; in [16], 0.385; in [17], 0.633; in test [18] it was 1.32; in [19], 1.17; in test [20], 2.53. In addition, the figures for the z-score in [4] and in [12] were -2.02 (inactive) and -1.99, respectively.
